# Screens as filed in PubChem BioAssay.
# TWEAK-Fn14 inh = TWEAK-Fn14 signaling inhibition. 2% of 360,000 active. inhibition, % at 10 µM. TWEAK-stimulated Fn14 reporter cells, luciferase luminescence, 8 h; in the data active = inhibition above about 50%
# TROY signal inh = blocks TROY-dependent signaling in reporter cells | Q293 LMP1-TROYcd NF-kB luciferase reporter, 4 h | inhibition, % at 10 µM | 0.98% of 360,000 active;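 active = compounds whose plate-normalised and pattern-corrected inhibition of the luciferase reporter signal at the single screening dose is 50% or more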
# MITF act = MITF TRPM1 promoter activation in melanoma cells; SK-MEL-5 TRPM1-promoter luciferase, 24 h; % of positive control, neutral wells = 0; activation, % at 12.5 µM; 0.75% of 300,000 active; AID 588334;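 active = mean activation of at least 80% with every replicate also reaching 80%; inconclusive = mean reaches 80% but some replicate falls short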;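 also: 0% = neutral control wells and 100% = parthenolide positive control wells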
# LGR2 inh = Drosophila LGR2 receptor signaling inhibition; 0.35% of 380,000 active; AID 720647; HEK293 LGR2, CRE-luciferase, bursicon-stimulated, 4 h; inhibition, % at 9.99 µM;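 active = drop in luminescence signal, shown as inhibition above about 50% in the replicate tests, limit read from the data, passing the limit was not always enough; inconclusive = probably only some replicates passing the limit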;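 also: agonist challenge used bursicon conditioned medium at about half maximal strength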
# EBV LMP1 NFkB = reduces LMP1-driven NF-kappaB luciferase signal; inhibition, % at 12.5 µM; 0.69% of 350,000 active; LMP1-induced NF-kappaB luciferase reporter cells, luminescence; AID 504558; in the data active = inhibition above about 41%; inconclusive = no clear call, values can overlap the other calls;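 also: 0% = neutral control wells and 100% = reference inhibitor control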
# MITF TRPM1 inh = reduces MITF-dependent TRPM1 promoter luciferase signal; SK-MEL-5 TRPM1 promoter luciferase, 24 h; inhibition, % at 12.5 µM; 0.83% of 330,000 active;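 active = mean inhibition across replicates of 60% or more, whatever share of single replicates reaches that level; inconclusive = some that reach 60%, reason not given; inactive = mean inhibition across replicates below 60%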
# * = called active by the depositor; u = inconclusive; x = no result given. A selection: hits, their analogues and other compounds. The true share with any hit is near 3%.
SMILES,TWEAK-Fn14 inh,TROY signal inh,MITF act,LGR2 inh,EBV LMP1 NFkB,MITF TRPM1 inh
Cc1ccccc1OCCC(=O)N1CCN(S(=O)(=O)c2ccc(F)cc2)CC1,8.0,-34.7,-5.7,-15.0,-0.6,7.6
C[C@H]1CCCCO[C@@H](CN(C)C)[C@@H](C)CN([C@@H](C)CO)C(=O)c2cc(NC(=O)c3ccccc3)ccc2O1,x,x,x,-12.4,x,x
N#Cc1ccc(C(=O)Nc2nc3ccccc3[nH]2)cc1,28.4,4.8,48.0,-15.0,-8.8,-49.9
CC(C)NC(=O)Nc1cccc2c1O[C@@H](CN(C)C(=O)Nc1cccc3ccccc13)[C@@H](C)CN([C@@H](C)CO)C2=O,x,x,x,-11.3,x,x
COc1ccc2c3c([nH]c2c1)[C@@H](CO)N(C(=O)Nc1ccc(F)cc1)CC31CN(Cc2ccccc2OC)C1,x,x,x,21.6,x,x
O=C(Nc1ccc(F)cc1)c1cccc(C(=O)Nc2ccc(F)cc2)c1,17.3,7.3,0.5,-10.2,3.9,-2.9
COc1cccc(NC(=O)N[C@H]2C=C[C@H](CC(=O)Nc3ccccc3)O[C@H]2CO)c1,x,x,x,-6.9,x,x
CO[C@H]1CN(C)C(=O)c2cc(NC(=O)c3ccccc3F)ccc2OC[C@@H](C)N(CC2CCOCC2)C[C@@H]1C,x,x,x,-2.5,x,x
NC(=S)N=Nc1c(O)[nH]c2ccccc12,1.9,-22.5,-0.1,-14.8,-2.2,-1.2
CC(=O)/C(C(=N)N1CCN(c2cccc(Cl)c2)CC1)=C(\C)O,74.8*,57.1*,-4.4,6.0,-3.4,1.6
Clc1cccc(Nc2ncnc3ccc(Br)cc23)c1,63.1*,42.4,-7.4,15.7,-0.2,15.0
COC1=CC(=O)c2nc(Cl)ccc2C1=O,93.5*,3.2,x,80.1*,x,x
COc1ccc2c3c(n(C)c2c1)[C@@H](CO)N(C(=O)C1CC1)CC31CN(C(=O)Nc2cccc(F)c2)C1,x,x,x,-23.8,x,x
CN(C)c1ccc(Nc2ncnc3ccc(Br)cc23)cc1,82.2*,48.0,x,11.0,9.9,-14.5
Cc1ccc(NC(=O)CSc2ccccc2NC(=O)c2ccccc2)cc1Cl,-40.2,-63.5,-2.0,-32.5,0.7,-0.5
Cc1ccc2ncnc(Nc3ccccc3)c2c1,11.1,2.1,-21.4,0.7,0.6,22.5
Cc1csc(Nc2cccc3ccccc23)n1,2.5,-21.6,23.5,2.7,-2.0,-17.2
CCOC(=O)c1ccc2ncc(-c3ccccc3)nc2c1,-32.3,-48.7,110.8*,-49.7,0.5,-113.4
O=C(Nc1cc(F)ccc1F)N1CCN(c2ccnc3cc(Cl)ccc23)CC1,2.4,25.1,x,20.1,33.0,13.3
Cc1cccc(N/C=C/C(=O)c2cccs2)c1C,57.9*,-18.4,-0.1,69.8*,-7.4,-6.0
O=C(NCc1ccc(F)c(F)c1)c1cccc2c(-c3cccnc3)coc12,32.8,28.3,x,-24.1,x,x
N#C/C(=N/Nc1ccc(S(=O)(=O)N2CCOCC2)cc1)C(N)=O,-1.9,-2.1,10.2,4.8,-6.4,-8.6
Fc1ccc(-c2nnc(-c3ccc(Cl)cc3Cl)o2)cc1,56.2*,-19.7,x,3.1,3.5,x
Cc1ccccc1-c1cnc2c(c1)C(=O)N([C@H](C)CO)C[C@@H](C)[C@H](CN(C)Cc1ccncc1)O2,x,x,x,6.6,x,x
CN1C(=O)/C(=C\c2cc(N=Nc3ccccc3)ccc2O)SC1=S,50.0,26.3,-19.9,x,4.6,18.4
SMILES,TWEAK-Fn14 inh,TROY signal inh,MITF act,LGR2 inh,EBV LMP1 NFkB,MITF TRPM1 inh
Nc1ccccc1SC(CC(=O)c1ccccc1)c1ccccc1 (stereo unspecified),1.1,-47.0,x,x,-21.5,x
CC(=O)Nc1ccc(NC(=O)c2ccccc2Br)cc1,-9.2,-19.7,x,10.8,x,x
COc1ccc(S(=O)(=O)N2CCCCC2)cc1NC(=O)c1ccco1,-3.2,-14.2,-4.9,-9.8,0.8,5.5
CCCNC(=O)[C@H]1[C@H](CO)[C@H]2Cn3c(ccc(C4=CCCC4)c3=O)[C@@H]1N2C(=O)CC1CC1,x,x,x,4.9,x,x
CCC1CCCCN1C(=O)COc1ccc(F)cc1 (stereo unspecified),-14.4,-13.8,5.4,-2.6,-29.6,-6.9
COc1ccc(-c2noc(-c3ccccc3Cl)n2)cc1OC,-39.8,-50.1,85.7*,-71.8,-50.5,-83.4
O=C(/C=C/c1cccs1)c1ccc(N2CCOCC2)cc1,88.6*,74.7*,19.8,92.7*,9.4,-22.1
N=C1SCC(=O)N1c1ncc(Cc2ccccc2Cl)s1,100.2*,48.0,2.0,7.7,-17.0,-4.6
CC(NC1=CC(=O)c2cccnc2C1=O)C(O)c1ccccc1 (stereo unspecified),16.0,7.1,x,-30.7,2.7,110.0*
CNC[C@@H](CC1CCCCC1)NC[C@H](CC(C)C)NCCc1cccc(C(F)(F)F)c1,-100.7,12.2,-99.6,102.7*,-8.0,100.3*
Cc1ccc(C)c(S(=O)(=O)N2CCN(C(=O)c3ccc(C)s3)CC2)c1,-14.8,1.4,-0.7,-4.8,44.5*,3.7
Cc1cc(-c2csc(NC(=O)c3ccc(=O)[nH]c3)n2)c(C)n1Cc1ccco1,58.3*,4.8,-9.6,2.4,1.9,9.0
O=C(Nc1ccccc1)N1CCSCC1,73.0*,x,5.4,14.9,-4.9,-9.6
OC(c1cc(C(F)(F)F)nc2c(C(F)(F)F)cccc12)C1CCCCN1 (stereo unspecified),27.1,-9.2,-31.0,69.6*,-15.1,35.9
Cc1cccc(N(Cc2cc(=O)[nH]c3ccccc23)C(=O)CCl)c1,86.5*,24.4,-74.6,31.7,17.3,76.3*
CC(=O)Nc1ccc(OCC(O)CNC2CCCC2)cc1 (stereo unspecified),4.7,-10.9,17.7,0.6,-4.6,-14.6
CCCCOc1ccc(-c2cnc3ccccc3n2)cc1,79.0*,51.7*,15.1,70.3*,16.2,-18.0
CCOC(=O)c1csc(Nc2nc3ccc(F)cc3s2)n1,105.4*,-22.9,-14.2,x,-15.9,17.6
O=C(N/N=C(\c1ccccc1)c1cccnc1)c1cccc(F)c1,-0.2,-50.6,-89.2,24.8,46.2*,90.0*
